Data: PubChem BioAssay (NCI)
The panel holds about 79,000 compounds, 15% with a hit somewhere; the sample as a whole holds those more often. Activity calls are given as the source filed them. No stated cut-off is given here; in the data, active means growth inhibition above about 70%; inactive means the rest.

Experiments:
[1] = NCI Yeast Anticancer Drug Screen. Data for the rad52 strain (AID 147);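 further: 0% = growth of vehicle-treated control cultures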; settings: S. cerevisiae rad52 mutant growth inhibition, hits give high values
How it was run: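 Screen used a yeast mutant impaired in DNA repair. After compound exposure, growth was measured. Values reflect inhibition compared with vehicle-treated cells.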

[2] = NCI Yeast Anticancer Drug Screen. Data for the wt1 strain (AID 149);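 further: 0% = growth of vehicle-treated wt1 cultures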; settings: S. cerevisiae wt1 strain (SPY 50644) growth inhibition, hits give high values
How it was run: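 Each compound is tested on wt1 yeast and the loss of growth versus vehicle gives the inhibition value.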

[3] = NCI Yeast Anticancer Drug Screen. Data for the rad50EPP+ strain (AID 151);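 further: 0% = growth of vehicle-treated control cultures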; settings: S. cerevisiae rad50 mutant strain, hits give high values
How it was run: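 Exposing the rad50EPP+ strain to each compound, growth was compared with vehicle-only cultures to give inhibition.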

[4] = NCI Yeast Anticancer Drug Screen. Data for the mgt1 strain (AID 153); settings: S. cerevisiae mgt1 mutant growth inhibition, hits give high values
How it was run: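 Genetically defined yeast (mgt1) treated with compound; inhibition of growth expressed against vehicle-treated controls.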

[5] = NCI Yeast Anticancer Drug Screen. Data for the rad50 strain (AID 155);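 further: 0% = growth of vehicle-only cultures of the same strain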; settings: S. cerevisiae rad50 strain growth inhibition, hits give high values
How it was run: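 Vehicle-treated cultures provide the reference for the growth inhibition reported for compound-exposed, repair-deficient yeast.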

[6] = NCI Yeast Anticancer Drug Screen. Data for the mec2-1 strain (AID 157); settings: S. cerevisiae mec2-1 strain, hits give high values
How it was run: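 Readout is yeast growth inhibition, normalised to vehicle-treated controls, in the mec2-1 strain exposed to compound.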

[7] = NCI Yeast Anticancer Drug Screen. Data for the rad14 strain (AID 159);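 further: 0% = growth of vehicle-treated control cultures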; settings: S. cerevisiae rad14 strain growth inhibition, hits give high values
How it was run: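 Inhibition of growth is reported for a repair-deficient yeast mutant following compound treatment, calculated relative to cultures that received vehicle.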

[8] = NCI Yeast Anticancer Drug Screen. Data for the sgs1 mgt1 strain (AID 161);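 further: 0% = growth of cultures given vehicle only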; settings: S. cerevisiae sgs1 mgt1 strain, hits give high values
How it was run: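 Yeast cells carrying a defined DNA-repair defect were exposed to test compounds. Growth inhibition was measured relative to vehicle-treated controls.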

[9] = NCI Yeast Anticancer Drug Screen. Data for the CLN2oe strain (AID 163);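 further: 0% = growth of vehicle-only control cultures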; settings: S. cerevisiae CLN2oe strain, hits give high values
How it was run: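 Values reflect how much compound exposure reduced yeast growth, referenced to vehicle-exposed cells. Assay organism is a strain with a defined genetic change affecting cell-cycle control.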

[10] = NCI Yeast Anticancer Drug Screen. Data for the cln2 rad14 strain (AID 165);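 further: 0% = growth equal to vehicle treated cultures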; settings: S. cerevisiae cln2 rad14 strain, hits give high values
How it was run: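 Relative to vehicle controls, growth inhibition of compound-treated cln2 rad14 yeast was recorded.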

[11] = NCI Yeast Anticancer Drug Screen. Data for the bub3 strain (AID 167); settings: S. cerevisiae bub3 mutant strain, hits give high values
How it was run: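 Mutant yeast screening strain plus compound; vehicle-treated cultures serve as the 0% inhibition reference.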

[12] = NCI Yeast Anticancer Drug Screen. Data for the wt2 strain (AID 169); settings: S. cerevisiae wt2 strain growth inhibition, hits give high values
How it was run: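 Values express reduction in yeast growth under compound treatment, referenced to vehicle-treated cells.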

[13] = NCI Yeast Anticancer Drug Screen. Data for the mlh1 strain (AID 171);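 further: 0% = growth of vehicle-treated control cultures of the same strain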; settings: S. cerevisiae mlh1 strain growth inhibition, hits give high values
How it was run: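 Steps: expose the defined-mutant yeast strain to compound; expose a parallel culture to vehicle; measure growth; express compound effect as inhibition relative to the vehicle culture.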

[14] = NCI Yeast Anticancer Drug Screen. Data for the sgs1 strain (AID 173);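 further: 0% = growth of vehicle-only control cultures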; settings: S. cerevisiae sgs1 mutant, hits give high values
How it was run: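 Treat defined-mutant yeast with compound; measure growth; calculate inhibition relative to vehicle-treated cells.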

[15] = NCI Yeast Anticancer Drug Screen. Data for the mlh1 rad18 strain (AID 175); settings: S. cerevisiae mlh1 rad18 strain growth inhibition, hits give high values
How it was run: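 Test agents were incubated with a yeast strain of defined genotype (DNA damage repair defect). Inhibition of growth was derived by comparison with vehicle-exposed cultures.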

[16] = NCI Yeast Anticancer Drug Screen. Data for the rad18 strain (AID 177); settings: S. cerevisiae rad18 mutant growth inhibition, hits give high values
How it was run: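 A genetically defined yeast mutant impaired in DNA damage repair was treated with test compounds, then its growth was measured against cultures receiving vehicle alone.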

[17] = at 5.0 µM (retest, dose inferred, filed as 0.5)
[18] = at 50.0 µM (retest, dose inferred, filed as 5.0)

Measured: growth inhibition

CC1(C2CC2)C(C#N)(C#N)C1(C#N)C#N
inactive: [1]; at 1.2 µM 2% | [1]; at 3.7 µM 10% | [1]; at 11.0 µM 22% | [1]; at 33.0 µM 45% | [2]; at 1.2 µM -2% | [2]; at 3.7 µM -2% | [2]; at 11.0 µM 5% | [2]; at 33.0 µM 19% | [2]; at 100.0 µM 48% | [3]; at 1.2 µM -1% | [3]; at 3.7 µM 2% | [3]; at 11.0 µM 1% | [3]; at 33.0 µM 9% | [3]; at 100.0 µM 9% | [4]; at 1.2 µM -1% | [4]; at 3.7 µM -2% | [4]; at 11.0 µM 1% | [4]; at 33.0 µM 16% | [4]; at 100.0 µM 63% | [5]; at 1.2 µM -1% | [5]; at 3.7 µM 3% | [5]; [17] -106% | [5]; at 11.0 µM 25% | [5]; at 33.0 µM 66% | [5]; at 50.0 µM 38.1% | [6]; at 1.2 µM 4% | [6]; at 3.7 µM 2% | [6]; [17] -39% | [6]; at 11.0 µM 33% | [6]; at 33.0 µM 36% | [6]; [18] 57% | [6]; at 50.0 µM 41.9% | [7]; at 1.2 µM 4% | [7]; at 3.7 µM 7% | [7]; at 11.0 µM 16% | [7]; at 33.0 µM 29% | [7]; at 100.0 µM 66% | [8]; [17] -48% | [8]; at 50.0 µM 51% | [9]; at 1.2 µM -2% | [9]; at 3.7 µM 8% | [9]; at 11.0 µM 16% | [9]; at 33.0 µM 21% | [9]; at 100.0 µM 53% | [10]; [17] -50% | [10]; [18] 7% | [10]; at 50.0 µM 16.3% | [11]; at 1.2 µM -7% | [11]; at 3.7 µM -2% | [11]; [17] -57% | [11]; at 11.0 µM 19% | [11]; at 33.0 µM 49% | [11]; at 50.0 µM 39.8% | [12]; at 1.2 µM -1% | [12]; at 3.7 µM -2% | [12]; at 11.0 µM -1% | [12]; at 33.0 µM 15% | [12]; at 100.0 µM 69% | [13]; at 1.2 µM 4% | [13]; at 3.7 µM -9% | [13]; at 11.0 µM 9% | [13]; at 33.0 µM 31% | [14]; at 1.2 µM -1% | [14]; at 3.7 µM 6% | [14]; at 11.0 µM 23% | [14]; at 33.0 µM 60% | [15]; [17] -96% | [16]; at 1.2 µM 4% | [16]; at 3.7 µM 9% | [16]; at 11.0 µM 22% | [16]; at 33.0 µM 53%
active: [1]; at 100.0 µM 78% | [5]; [18] 91% | [5]; at 100.0 µM 91% | [6]; at 100.0 µM 84% | [8]; [18] 70% | [11]; [18] 81% | [11]; at 100.0 µM 84% | [13]; at 100.0 µM 84% | [14]; at 100.0 µM 94% | [15]; [18] 89% | [15]; at 50.0 µM 70.9% | [16]; at 100.0 µM 87%

C/C(=N/NC(=S)Nc1ccccc1C)c1ccccn1
inactive: [1]; at 1.2 µM 2% | [1]; at 3.7 µM 9% | [1]; at 11.0 µM 15% | [1]; at 33.0 µM 17% | [1]; at 100.0 µM 7% | [2]; at 1.2 µM -11% | [2]; at 3.7 µM -10% | [2]; at 11.0 µM -9% | [2]; at 33.0 µM -10% | [2]; at 100.0 µM -8% | [3]; at 1.2 µM 3% | [3]; at 3.7 µM 6% | [3]; at 11.0 µM 13% | [3]; at 33.0 µM 14% | [3]; at 100.0 µM 4% | [4]; at 1.2 µM -6% | [4]; at 3.7 µM -10% | [4]; at 11.0 µM 4% | [4]; at 33.0 µM -22% | [4]; at 100.0 µM -5% | [5]; at 1.2 µM 1% | [5]; at 3.7 µM 5% | [5]; [17] 9% | [5]; at 11.0 µM -9% | [5]; at 33.0 µM 7% | [5]; [18] 12% | [5]; at 100.0 µM 5% | [6]; at 1.2 µM -3% | [6]; at 3.7 µM -10% | [6]; [17] -40% | [6]; at 11.0 µM -9% | [6]; at 33.0 µM -9% | [6]; [18] 1% | [6]; at 50.0 µM 47% | [6]; at 100.0 µM -6% | [7]; at 1.2 µM -11% | [7]; at 3.7 µM -11% | [7]; at 11.0 µM -11% | [7]; at 33.0 µM -14% | [7]; at 100.0 µM -6% | [8]; [17] -35% | [8]; [18] 15% | [9]; at 1.2 µM -8% | [9]; at 3.7 µM -6% | [9]; at 11.0 µM -9% | [9]; at 33.0 µM -11% | [9]; at 100.0 µM -11% | [10]; [17] 12% | [10]; [18] 14% | [11]; at 1.2 µM -7% | [11]; at 3.7 µM 1% | [11]; [17] -32% | [11]; at 11.0 µM 4% | [11]; at 33.0 µM -2% | [11]; [18] 57% | [11]; at 50.0 µM 65% | [11]; at 100.0 µM -9% | [12]; at 1.2 µM -6% | [12]; at 3.7 µM -6% | [12]; at 11.0 µM -5% | [12]; at 33.0 µM -5% | [12]; at 100.0 µM -5% | [13]; at 1.2 µM -6% | [13]; at 3.7 µM -7% | [13]; at 11.0 µM -5% | [13]; at 33.0 µM -9% | [13]; at 100.0 µM -6% | [14]; at 1.2 µM -6% | [14]; at 3.7 µM -5% | [14]; at 11.0 µM -5% | [14]; at 33.0 µM -7% | [14]; at 100.0 µM -6% | [15]; [17] -15% | [15]; [18] -1% | [16]; at 1.2 µM 0% | [16]; at 3.7 µM 3% | [16]; at 11.0 µM 3% | [16]; at 33.0 µM -17% | [16]; at 100.0 µM -4%
active: [5]; at 50.0 µM 78% | [8]; at 50.0 µM 79.8% | [10]; at 50.0 µM 87.5% | [15]; at 50.0 µM 86.5%
